BAZ2B block = qHTS Assay for Inhibitors of BAZ2B; AlphaScreen BAZ2B-H3K14Ac peptide displacement; Potency, µM (doses to about 114 µM), for the others: at the highest dose activity change, negative = inhibition, actives largely listed as inhibitors; 4.4% of 360,000 active; AID 504333, 2011; note: % is set by controls: 0 for no effect and ±100 for the full control effect; nearly all actives have a fitted effect of over 60% in size
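In this displacement format the biotinylated H3(5-23) peptide acetylated at Lys14 serves as ligand at 50 nM, with BAZ2B at 50 nM in PBS pH 7.4 containing 0.01% Tween-20. Donor and acceptor beads are 10 ug/mL final.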
HP1b binding inh = HTS for Inhibitors of HP1-beta Chromodomain Interactions with Methylated Histone Tails; Potency, µM (series often up to 114 µM), without a hit: top-dose activity change, negative = inhibition, actives largely listed as inhibitors; AlphaScreen HP1-beta / biotin-H3K9me3 peptide binding; 0.56% of 390,000 active; Chromobox protein homolog 1 (Homo sapiens), P83916; AID 540317, 2011; note: nearly all actives have a fitted effect of over 70% in size
Target sequence (P83916 whole entry, looked up): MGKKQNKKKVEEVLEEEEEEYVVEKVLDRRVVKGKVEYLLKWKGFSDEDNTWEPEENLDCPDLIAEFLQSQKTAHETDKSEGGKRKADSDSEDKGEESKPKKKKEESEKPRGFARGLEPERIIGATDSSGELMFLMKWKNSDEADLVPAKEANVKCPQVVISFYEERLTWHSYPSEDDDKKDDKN
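AlphaScreen: HP1-beta (50 nM) preformed 30 min with biotin-H3(1-18)K9me3 peptide (50 nM) in PBS pH 7.4, 0.01% Tween-20. Compound added for 30 min at RT, then streptavidin donor/nickel chelate acceptor beads (10 ug/mL) for 30 min.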
Sfp PPTase inh = qHTS Assay for Inhibitors of Bacillus subtilis Sfp phosphopantetheinyl transferase (PPTase); 4'-phosphopantetheinyl transferase ffp (Bacillus subtilis), Q9F4F7; Biochemical Sfp PPTase activity, qHTS; Potency, µM, without a hit: largest response in the series, negative = inhibition, actives largely listed as inhibitors; 3.5% of 310,000 active;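 note: the enzyme is Sfp with the accession as filed and its product quenches rhodamine fluorescence; 0% = enzyme reaction without inhibitor and -100% = no enzyme wells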
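Fluorescence-quenching assay: 15 nM Sfp-PPTase preincubated 15 min at room temperature with compound, then 5 uM rhodamine-CoA and 12.5 uM BHQ-2-labelled YbbR peptide added. Fluorescence (ex 525/em 598 nm) read at start and after 30 min; difference gives rate.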
L3MBTL1 block = qHTS Assay for the Inhibitors of L3MBTL1; AlphaScreen L3MBTL1–H3K9me1 peptide binding; 0.66% of 230,000 active; Lethal(3)malignant brain tumor-like protein 1 (Homo sapiens), Q9Y468; Potency, µM (doses to about 57.1 µM), for the others: at the highest dose activity, negative = inhibition, usual class: inhibitors; note: % is set by controls: 0 for no effect and ±100 for the full control effect; nearly all actives have a fitted effect of over 60% in size
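First, the protein-peptide complex forms for 30 min at room temperature (L3MBTL1 50 nM, biotinylated H3K9me1 peptide 75 nM). Next, compounds are pin-transferred and incubated 30 min. Finally, AlphaScreen beads are added and read after 30 min.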
G9a block = qHTS Assay for Inhibitors of Histone Lysine Methyltransferase G9a; Histone-lysine N-methyltransferase EHMT2 (Homo sapiens), Q96KQ7; AID 504332, 2011; Potency, µM (series often up to 102 µM), for inactives: at the top dose activity, negative = inhibition, usual class: inhibitors; 8.8% of 350,000 active; G9a H3K9 monomethylation, AlphaScreen, 2 h; note: % is set by controls: 0 for no effect and ±100 for the full control effect; nearly all actives have a fitted effect of over 75% in size
Target sequence (Q96KQ7 913-1193 limits assumed): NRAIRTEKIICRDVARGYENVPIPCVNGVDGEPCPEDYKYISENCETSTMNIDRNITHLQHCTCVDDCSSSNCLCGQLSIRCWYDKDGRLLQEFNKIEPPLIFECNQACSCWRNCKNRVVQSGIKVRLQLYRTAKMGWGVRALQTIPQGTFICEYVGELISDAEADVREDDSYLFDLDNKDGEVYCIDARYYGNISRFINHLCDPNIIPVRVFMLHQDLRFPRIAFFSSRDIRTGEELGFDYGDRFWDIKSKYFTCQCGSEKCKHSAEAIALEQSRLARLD
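Step 1: enzyme (final 20 nM) with compound, 15 min RT. Step 2: substrate peptide 500 nM and SAM 20 uM, 2 h RT. Step 3: anti-H3K9me1 antibody and AlphaScreen beads, 10 min, then plate read.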
JMJD2A Tudor = qHTS Assay for Inhibitors of JMJD2A-Tudor Domain; Lysine-specific demethylase 4A (Homo sapiens), O75164; AlphaScreen JMJD2A-Tudor / H3K4me3 peptide binding; 4.4% of 390,000 active; Potency, µM (top dose mostly 114 µM), for inactives: top-dose activity change, negative = inhibition, most hits filed as inhibitors; note: % is set by controls: 0 for no effect and ±100 for the full control effect; nearly all actives have a fitted effect of over 50% in size
* = called active by the depositor; ? = inconclusive; / = no result given; ! = not confirmed by another sample; [ ] = dose if it differs, or a comment. Only some compounds are listed: those with a hit (about 12% of all), similar ones and a draw of the others. Calls come from the whole dose curve; as a rule, active = well fitted curve in the direction sought with a large enough effect; inconclusive = small, poorly fitted or top-dose-only effect, or another doubt; inactive = no such curve, though single readings can be large; an effect the other way counts as inactive or inconclusive. Potency is the fitted concentration of half-maximal effect.

SMILES	BAZ2B block	HP1b binding inh	Sfp PPTase inh	L3MBTL1 block	G9a block	JMJD2A Tudor
O=C(O)CSc1cc(C(=O)c2cc(F)ccc2O)cn2c(=O)c3c(-c4ccccc4)csc3nc12	56.2µM*	-0.1%[57 µM]	-20.0%	?	50.1µM*	56.2µM*
CC1CCCC(C)N1C(=O)CSc1nc(N)cc(N)n1 (centres undefined)	-12.7%	?	7.0%	/	13.3%	?
C=CCNc1oc(-c2ccco2)nc1S(=O)(=O)c1ccccc1	-37.4%	12.2%	-19.2%	/	25.1µM*	-16.0%
Cc1cc(C)cc(NC(=S)/C(=C(\[O-])c2ccc(Cl)cc2Cl)[n+]2ccccc2)c1	?	-8.0%	10.6%	-24.0%	?	0.7%[11.4 µM]
Cc1ccc(OCCCn2ccnc2)cc1C	?	-0.4%	14.6%	/	-35.9%[59 µM]	-28.6%
Cc1ccc(C(=S)N2CCN(Cc3ccccc3)CC2)cc1	?	-5.7%	11.2µM*	-5.4%[11.4 µM]	?	-21.0%
CSc1nc2[nH]ncc2c(=O)[nH]1	3.5%	30.1%	11.1%	11.2%	-17.6%[59 µM]	-8.8%
N#CCN1CCN(CC(=O)c2ccc(Br)cc2)CC1	-4.3%	34.4%	-0.1%	/	12.6µM*	-4.7%
O=C(CSc1cn(CC(=O)N2CCCCC2)c2ccccc12)Nc1ccccc1F	?	32.7%	/	/	-8.2%[59 µM]	-20.9%
COc1cc2c(cc1OC)C(C)N(CC(=O)Nc1ccc(S(=O)(=O)N3CCCC3)cc1)CC2 (centres undefined)	-33.0%	4.6%	2.0%	/	39.8µM*	-16.5%
CC(=O)Nc1ccc(S(=O)(=O)N2CCc3nc(-c4ccccc4)c4c(c3C2)CO[C@@H](C)C4)cc1	/	/	-2.4%	/	/	/
COc1cccc(/C=N/NC(=O)c2c(C)nc3ccc(Br)cn23)c1O	7.94µM*	1.6%	21.0%	/	-8.6%	35.5µM*
OC(COCC1COc2ccccc2O1)CN1CCN(c2ccccc2)CC1 (centres undefined)	79.4µM*	-4.7%	-1.0%	0.2%	36.0%[0.501 µM]	?
COc1cc(C)c(Cl)cc1S(=O)(=O)NCCc1c(C)[nH]c2ccccc12	31.6µM*	-10.5%	/	/	-29.7%[59 µM]	?
Cc1c(C)n2c(SCC(=O)N3CCN(c4ccccc4)CC3)nnc2[nH]c1=O	-3.9%	37.6%	/	8.7%	4.9%[59 µM]	-1.4%
C/C(=N\O)C(C)NC(=O)c1ccccc1 (centres undefined)	-1.5%	17.5%	9.2%	0.9%	-10.1%[59 µM]	-7.9%
Oc1cccc(C=NNc2ccccn2)c1	/	29.8%	/	/	/	-25.0%
Cc1c(C)c2cc(Cl)c(OCC(=O)N3CCN(c4ccc(F)cc4)CC3)cc2oc1=O	-4.9%	30.8%	11.1%	/	-0.1%	10.3%
CSc1nnc(-c2cccn(Cc3cccc(Cl)c3)c2=O)o1	-6.8%	50.3%	12.4%	10.0%	29.9%	2.1%
O=C1c2ccccc2C(=O)N1CSc1nnc(Nc2ccccc2F)s1	-14.5%	19.2%	5.1%	1.9%	10µM*	-15.5%
Cc1ccc(-c2noc(Cn3cc(S(=O)(=O)N4CCCC4)ccc3=O)n2)cc1	-4.5%	41.0%	/	-6.9%	16.0%[12.7 µM]	8.1%
NC(=O)[C@@H]1CCCCNc2c(I)cc([N+](=O)[O-])cc2C(=O)N[C@@H](CCC(=O)O)C(=O)N[C@@H](CO)C(=O)N1	-34.3%	26.1%	6.3%	?	39.8µM*	-28.4%
CCCCC(=O)N(Cc1ccc2c(c1)OCO2)Cc1nc2ccccc2c(=O)[nH]1	-33.4%	-14.7%	-11.8%	1.9%	-6.2%	31.6µM*
CC1(C)C(=O)N(CCN2CCC(C(=O)c3ccc(F)cc3)CC2)c2ccccc21	2.0%	57.5%	/	-9.8%	20µM*!	-11.5%

Compound activity (PubChem)
